The values below come from PubChem BioAssay (NCATS).

For test [1], the target named is Cytochrome P450 3A4 (Homo sapiens) (UniProt P08684). Briefly: qHTS Assay for Inhibitors and Substrates of Cytochrome P450 3A4 (AID 884). Further: nearly all actives have a fitted effect of over 50% in size. Further: potency means the concentration at half of the fitted maximal effect. The gist of the method:
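Luminescent readout of luciferin produced by CYP3A4 (20 nM) dealkylation of Luciferin-PPXE, 25 uM (its KM). NADPH-driven reaction ran 60 min at RT after 10 min compound preincubation; data scaled to 57 uM ketoconazole as 100% inhibition.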
(In general: Quantitative high-throughput screening tests each substance at several concentrations.)

Test [2] in a line: qHTS Assay for Identification of Small Molecule Antagonists for NFkB Signaling Pathway (AID 895; active means well fitted inhibition curve with a large enough effect in the signal ratio, with a control signal flat, not every such curve was filed as active; the % refers to the signal ratio). The gist of the method:
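NFkB-bla ME-180 cervical carcinoma cells with beta-lactamase reporter under NFkB response element; compounds added, then TNF alpha at 10 pM final (EC50), 5 h at 37 C. LiveBLAzer substrate 2 h, room temperature; emission 460/530 nm at 405 nm excitation.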

Test [3] addresses Muscarinic acetylcholine receptor M1 (Rattus norvegicus) (UniProt P08482). Nature of the test: qHTS Assay for Antagonists of Acetylcholine Muscarinic M1 Receptor: Kinetic Measurement of Intracellular Calcium Response (AID 943). Further: potency means the concentration at half of the fitted maximal effect; nearly all actives have a fitted effect of over 75% in size. The gist of the method: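 Read-out: peak over basal Fluo-4 fluorescence, kinetic at 1 Hz for 4 min after EC80 carbachol (100 nM final). Rat M1-CHO cells, dye loaded 1 h at 37C, compound added 10 min before agonist.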

Test [4] has the same target. Nature of the test: qHTS Assay for Antagonists of Acetylcholine Muscarinic M1 Receptor: Measurement of IP-One Response (AID 944). Further: potency means the concentration at half of the fitted maximal effect; nearly all actives have a fitted effect of over 75% in size. The gist of the method:
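Read-out: HTRF competition between d2-IP1 and Eu-cryptate anti-IP1 antibody, emission 620 and 665 nm. Stimulus was carbachol, EC80 (200 nM), for 30 min in M1-CHO cells (rat receptor), after 10 min compound pre-treatment.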

The test system of test [5] is DFO2036. Briefly: qHTS profiling for inhibitors of Plasmodium falciparum proliferation (AID 504749). Further: nearly all actives have a fitted effect of over 60% in size. The settings on record: P. falciparum in erythrocytes, SYBR Green DNA, 72 h; series mostly up to 12.8 µM. In short, it runs like this:
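Fluorescence of SYBR Green-bound parasite DNA, read at 485/535 nm, served as the growth measure. Infected erythrocytes were cultured with compound 72 h; artemisinin (0.29 uM) and DMSO wells defined the normalization range.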

Test [6] can be described thus: Confirmation and Secondary Assay for Modulators of Hemoglobin Beta Chain Splicing at IVS2 654 locus (AID 910).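 Further: per-well total GFP intensity by laser scanning cytometry after 2-day treatment.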 The gist of the method: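 HeLa cells stably carrying EGFP interrupted by mutant beta-globin IVS2-654 intron (CMV-driven) were treated with compound for 2 days at 37C; corrected splicing was scored as total peak GFP intensity per well (488 nm excitation, 500-520 nm emission).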

The nature of test [7]: Confirmation and Secondary Assay for Modulators of Hemoglobin Beta Chain Splicing at IVS2 705 locus (AID 930).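 Further: HeLa cells stably expressing the EGFP-705 splicing reporter; GFP fluorescence per well restored by corrected splicing of the IVS2-705 intron in EGFP.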 The gist of the method: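 HeLa IVS2-705 EGFP reporter cells, 500/well, compound 2 d at 37C; correct splicing yields fluorescent EGFP. Control: 500 nM antisense PNA. Read-out: total peak GFP intensity.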
Test [8] has as its target Cytochrome P450 2C9 (Homo sapiens) (UniProt P11712). Nature of the test: qHTS Assay for Inhibitors and Substrates of Cytochrome P450 2C9 (AID 883). Further: nearly all actives have a fitted effect of over 60% in size. The gist of the method: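 CYP2C9 deoxyluciferin hydroxylation, 37C, 60 min with NADPH regeneration; 10nM enzyme, 100uM Luciferin-H (KM). Glo detection reagent stopped reaction; luminescence normalized to sulphaphenazole (57uM) full inhibition.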

Test [9] has as its target Cytochrome P450 2D6 (Homo sapiens) (UniProt P10635). Briefly: Cytochrome P450 family 2 subfamily D member 6 (CYP2D6) small molecule antagonists: luciferase biochemical (cell-free) qHTS assay (AID 1645840; active means well fitted curve in the direction sought with a large enough effect in the repeat runs; an effect the other way counts as inactive or inconclusive; further: potency means the concentration at half of the fitted maximal effect; nearly all actives have a fitted effect of over 55% in size). In short, it runs like this:
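P450-Glo CYP2D6 system: proluciferin substrate converted by enzyme to luciferin, read by luminescence proportional to activity. Enzyme-substrate mix with compound 10 min at room temperature, then NADPH regeneration 1 h before detection reagent.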

The target of test [10] is Cytochrome P450 2C9 (Homo sapiens) (UniProt P11712). Nature of the test: Cytochrome P450 family 2 subfamily C member 9 (CYP2C9) small molecule antagonists: luciferase biochemical (cell-free) qHTS assay (AID 1645842; active means well fitted curve in the direction sought with a large enough effect in the repeat runs; an effect the other way counts as inactive or inconclusive; further: potency means the concentration at half of the fitted maximal effect; nearly all actives have a fitted effect of over 55% in size). The gist of the method:
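P450-Glo CYP2C9 system: proluciferin substrate with enzyme in mix containing 0.4% BSA, 10 min at room temperature, then NADPH regeneration solution added and incubated 1 h at 37C. Detection reagent stopped reaction; luminescence read after 20 min as RLU.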

Test [11] addresses Vitamin D3 receptor (Homo sapiens) (UniProt P11473). Nature of the test: qHTS for Inhibitors of the vitamin D receptor (VDR): Hit Validation in Primary Screen (AID 602199). Further: potency means the concentration at half of the fitted maximal effect. The following applies: VDR-coactivator inhibition assay, qHTS confirmation. The gist of the method: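 Fluorescence polarization assay of VDR binding to Alexa 647-labelled SRC2-3 coactivator peptide: 800nM VDR with 5uM LG19078 agonist, compounds, 2 h at room temperature, read Ex 620 nm/Em 688 nm.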

Test [12] shares this target. Briefly: qHTS for Inhibitors of the vitamin D receptor (VDR): Hit Validation using a Fluorescein Assay (AID 602200). Further: potency means the concentration at half of the fitted maximal effect. The settings on record: VDR-coactivator binding, fluorescein fluorescence polarization. In short, it runs like this:
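Fluorescence polarization (Ex 495 nm/Em 520 nm) read after 2 h at room temperature, reporting disruption of binding between 1.5 uM VDR-LBD, liganded by 5 uM LG19078, and 5 nM fluorescein-labelled SRC2-3 coactivator peptide (final concentrations).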

Test [13] has the same target. Nature of the test: qHTS for Inhibitors of the vitamin D receptor (VDR): Hit Validation using a Beta-Lactamase Assay (AID 602202). Further: potency means the concentration at half of the fitted maximal effect. The gist of the method:
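Stably transfected HEK293 cells express a VDR–GAL4 DNA-binding-domain fusion driving a UAS beta-lactamase reporter, stimulated by agonist LG190178. Compounds were added 4 h after plating and incubated 18 h. A FRET beta-lactam substrate was then added for 2 h and cleaved substrate emission read at 447 nm.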

Test [14] has as its target Cytochrome P450 2D6 (Homo sapiens) (UniProt P10635). Nature of the test: qHTS Assay for Inhibitors and Substrates of Cytochrome P450 2D6 (AID 891). Further: potency means the concentration at half of the fitted maximal effect; nearly all actives have a fitted effect of over 60% in size. The gist of the method:
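Luminescent read-out of luciferin formed by 5 nM human CYP2D6 demethylating 30 uM Luciferin-ME EGE (Km level) over 60 min at room temperature after NADPH regeneration addition. Data normalized to full inhibition by 1.43 uM quinidine.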

Test [15] has as its target Cytochrome P450 2C19 (Homo sapiens) (UniProt P33261). Nature of the test: qHTS Assay for Inhibitors and Substrates of Cytochrome P450 2C19 (AID 899). Further: nearly all actives have a fitted effect of over 60% in size. In short, it runs like this:
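In 50mM KPO4, the reaction held 5nM enzyme and KM-level (10uM) Luciferin-H EGE; it ran 60 min at 37C after NADPH regeneration and a 10 min compound preincubation. Luminescence values were scaled to 57uM ketoconazole as complete inhibition.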

The target in test [16] is DNA dC->dU-editing enzyme APOBEC-3G (Homo sapiens) (UniProt Q9HC16). Nature of the test: qHTS for inhibitors of Vif-A3G interactions: Validation (AID 588379). The gist of the method: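 Yellow fluorescence (Ex 488, Em 500-530) of Vif-coexpressing HeLa A3G-eYFP cells, scanned by Acumen cytometer, reports blocked A3G degradation. Cells plated at 700/well overnight at 37 deg C before compound addition, then a further overnight compound incubation at 37 deg C.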
Chain of DNA dC->dU-editing enzyme APOBEC-3G (Homo sapiens) (Q9HC16 whole entry, looked up): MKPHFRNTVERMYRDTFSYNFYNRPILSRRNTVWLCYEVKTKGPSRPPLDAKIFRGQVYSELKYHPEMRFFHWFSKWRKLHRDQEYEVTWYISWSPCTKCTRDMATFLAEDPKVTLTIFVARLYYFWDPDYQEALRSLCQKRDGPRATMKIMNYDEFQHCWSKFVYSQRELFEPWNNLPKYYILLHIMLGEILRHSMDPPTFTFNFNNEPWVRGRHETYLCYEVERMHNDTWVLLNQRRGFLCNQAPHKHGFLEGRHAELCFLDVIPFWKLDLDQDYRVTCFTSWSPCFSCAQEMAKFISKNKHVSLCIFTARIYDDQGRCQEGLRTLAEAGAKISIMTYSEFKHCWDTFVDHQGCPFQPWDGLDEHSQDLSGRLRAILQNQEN

Test [17] in a line: qHTS Assay for Identification of Small Molecule Agonists for Hypoxia Response Element Signaling Pathway (AID 914; active means well fitted activation curve with a large enough effect in the signal ratio, with a control signal flat, not every such curve was filed as active; the % refers to the signal ratio). The following applies: ME-180 (cervical carcinoma) HRE-bla reporter, beta-lactamase ratio, CoCl2, 17 h; activation: stronger effect = higher value. The gist of the method:
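HRE-bla ME-180 assay for agonist-like enhancement of an EC50 CoCl2 stimulus: 17 h at 37 degrees Celsius, CCF4 for 2.5 h, ratiometric 460/530 nm signal converted to %Activity and fitted to AC50.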

Test [18] in a line: S16 Schwann cell PMP22 intronic element beta-lactamase assay (AID 624044; calls by dose curve; further: nearly all actives have a fitted effect of over 15% in size). The gist of the method: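 Beta-lactamase reporter under a PMP22 intronic regulatory element in stable S16 rat Schwann cells; 24 h compound exposure. 460 nm blue signal normalized between DMSO (0%) and potassium clavulanate, with 535 nm FRET tracking viability; curves classed by r2 and response.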

“And” between values parts separate entries of the source, which are not always exact repeats. Equal entries are not always repeated. Unmarked numbers belong to inactive results. Records with an inconclusive call do not appear. The list shows a part of the results. Entries that show only a call come without a potency. The source made the active and inactive calls. Unless noted, the call rests on the fitted dose curve; in most records, active means well fitted curve in the direction sought with a large enough effect; inconclusive means small, poorly fitted or top-dose-only effect, or another doubt; inactive means no such curve, though single readings can be large; an effect the other way counts as inactive or inconclusive.

Chain of Vitamin D3 receptor (Homo sapiens) (P11473 whole entry, looked up): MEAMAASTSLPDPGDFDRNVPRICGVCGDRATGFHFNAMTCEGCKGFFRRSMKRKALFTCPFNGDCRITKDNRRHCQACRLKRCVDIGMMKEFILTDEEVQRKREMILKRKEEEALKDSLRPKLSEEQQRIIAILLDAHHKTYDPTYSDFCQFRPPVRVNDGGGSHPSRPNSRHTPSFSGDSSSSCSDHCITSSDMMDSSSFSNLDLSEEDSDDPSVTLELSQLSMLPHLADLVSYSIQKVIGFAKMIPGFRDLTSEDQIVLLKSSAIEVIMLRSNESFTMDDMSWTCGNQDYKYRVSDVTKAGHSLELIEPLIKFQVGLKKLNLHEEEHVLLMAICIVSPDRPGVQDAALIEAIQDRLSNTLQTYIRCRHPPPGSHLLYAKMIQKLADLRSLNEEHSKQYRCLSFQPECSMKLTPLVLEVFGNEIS
Chain of Cytochrome P450 2C19 (Homo sapiens) (P33261 whole entry, looked up): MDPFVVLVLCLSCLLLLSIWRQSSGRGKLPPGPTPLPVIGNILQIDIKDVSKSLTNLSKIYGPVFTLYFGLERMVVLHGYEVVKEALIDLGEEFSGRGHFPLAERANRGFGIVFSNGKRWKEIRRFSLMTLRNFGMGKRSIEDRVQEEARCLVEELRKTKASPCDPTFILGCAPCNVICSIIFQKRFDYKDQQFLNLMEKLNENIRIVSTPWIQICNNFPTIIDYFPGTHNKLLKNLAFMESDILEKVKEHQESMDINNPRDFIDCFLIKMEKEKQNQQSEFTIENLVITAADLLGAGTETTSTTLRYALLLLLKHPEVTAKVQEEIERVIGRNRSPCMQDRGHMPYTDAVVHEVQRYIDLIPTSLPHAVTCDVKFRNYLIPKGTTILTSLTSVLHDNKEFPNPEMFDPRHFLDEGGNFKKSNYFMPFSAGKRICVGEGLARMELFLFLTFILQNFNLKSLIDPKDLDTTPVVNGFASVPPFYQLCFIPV
Chain of Cytochrome P450 3A4 (Homo sapiens) (P08684 whole entry, looked up): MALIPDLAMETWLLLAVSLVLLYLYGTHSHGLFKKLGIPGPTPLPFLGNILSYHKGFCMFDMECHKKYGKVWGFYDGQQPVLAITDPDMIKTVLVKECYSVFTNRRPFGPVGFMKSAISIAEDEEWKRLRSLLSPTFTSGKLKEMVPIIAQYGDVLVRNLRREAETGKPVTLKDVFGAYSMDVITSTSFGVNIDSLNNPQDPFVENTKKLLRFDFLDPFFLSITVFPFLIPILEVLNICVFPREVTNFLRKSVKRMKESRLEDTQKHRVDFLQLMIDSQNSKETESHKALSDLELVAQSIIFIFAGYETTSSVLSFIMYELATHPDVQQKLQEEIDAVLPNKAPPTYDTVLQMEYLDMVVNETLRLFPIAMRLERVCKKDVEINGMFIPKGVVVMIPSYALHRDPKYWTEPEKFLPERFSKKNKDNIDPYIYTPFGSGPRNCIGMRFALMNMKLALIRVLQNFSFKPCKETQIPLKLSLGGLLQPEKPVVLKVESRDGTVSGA
Chain of Cytochrome P450 2C9 (Homo sapiens) (P11712 whole entry, looked up): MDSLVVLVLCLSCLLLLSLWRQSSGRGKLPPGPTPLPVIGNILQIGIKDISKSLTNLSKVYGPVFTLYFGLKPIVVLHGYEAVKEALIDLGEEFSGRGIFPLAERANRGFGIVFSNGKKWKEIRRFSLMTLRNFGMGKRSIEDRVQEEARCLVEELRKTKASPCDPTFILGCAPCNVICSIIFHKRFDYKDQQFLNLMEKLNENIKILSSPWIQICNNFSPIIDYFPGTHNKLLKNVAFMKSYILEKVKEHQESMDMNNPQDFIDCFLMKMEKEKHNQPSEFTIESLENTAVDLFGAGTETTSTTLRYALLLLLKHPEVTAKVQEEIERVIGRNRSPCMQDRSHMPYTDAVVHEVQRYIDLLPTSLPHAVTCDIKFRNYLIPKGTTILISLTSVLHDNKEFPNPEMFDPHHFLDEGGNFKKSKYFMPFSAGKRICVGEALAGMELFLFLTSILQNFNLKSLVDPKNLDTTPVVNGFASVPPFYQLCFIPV
Chain of Cytochrome P450 2D6 (Homo sapiens) (P10635 whole entry, looked up): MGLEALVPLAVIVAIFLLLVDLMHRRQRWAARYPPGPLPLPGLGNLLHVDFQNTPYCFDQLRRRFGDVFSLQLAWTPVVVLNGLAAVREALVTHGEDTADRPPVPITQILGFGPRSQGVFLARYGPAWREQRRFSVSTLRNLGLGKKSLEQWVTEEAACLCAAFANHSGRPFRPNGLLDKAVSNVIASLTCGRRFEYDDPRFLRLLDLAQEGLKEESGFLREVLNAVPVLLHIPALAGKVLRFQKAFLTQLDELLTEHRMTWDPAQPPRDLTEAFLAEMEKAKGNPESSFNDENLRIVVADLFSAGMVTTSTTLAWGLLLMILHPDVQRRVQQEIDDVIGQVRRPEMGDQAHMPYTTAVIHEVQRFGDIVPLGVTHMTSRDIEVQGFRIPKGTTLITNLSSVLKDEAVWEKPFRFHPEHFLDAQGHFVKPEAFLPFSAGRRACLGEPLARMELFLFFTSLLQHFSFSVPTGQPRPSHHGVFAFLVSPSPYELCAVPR
Chain of Muscarinic acetylcholine receptor M1 (Rattus norvegicus) (P08482 whole entry, looked up): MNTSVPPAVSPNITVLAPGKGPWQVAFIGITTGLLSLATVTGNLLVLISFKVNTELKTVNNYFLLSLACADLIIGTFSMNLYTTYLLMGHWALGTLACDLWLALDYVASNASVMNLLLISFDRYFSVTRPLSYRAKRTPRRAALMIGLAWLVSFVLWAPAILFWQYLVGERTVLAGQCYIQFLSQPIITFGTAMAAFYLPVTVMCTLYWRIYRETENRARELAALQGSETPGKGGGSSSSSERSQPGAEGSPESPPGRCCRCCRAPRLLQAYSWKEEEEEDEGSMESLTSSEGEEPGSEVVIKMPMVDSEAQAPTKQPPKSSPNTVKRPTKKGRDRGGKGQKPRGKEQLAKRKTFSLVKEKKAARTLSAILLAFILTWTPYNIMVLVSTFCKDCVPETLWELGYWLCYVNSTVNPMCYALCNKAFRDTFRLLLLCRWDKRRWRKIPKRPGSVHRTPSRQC

Consider `CN(C)CC[C@@H](c1ccccc1)c1ccccn1`, for which the Potency result in test [1] and in test [2] was “inactive” each time. Moreover, the Potency in [3] was 11.2 µM (active); in test [4], 10 µM (active).

In the case of `O=C(O)/C=C\c1ccc(Cn2ccnc2)cc1`, in test [5], the Potency result is “inactive”.

Turning to `CC(C)(S)[C@H](N)C(=O)O`, the Potency entry in test [1] and in [6] was “inactive” in each case. Also, in test [7], the compound was classed as inactive.

Take `Cc1ccccc1[C@@H](OCCN(C)C)c1ccccc1`: the Potency result in test [8] was “inactive”.

Turning to `Nc1ncnc2c1ncn2C1OC(CO)C(O)C1O` (stereo unspecified), the compound was classed as inactive in test [7].

Consider `CC(CCC(=O)O)C1CCC2C3C(O)C[C@@H]4CC(O)CC[C@@]4(C)C3CC[C@@]12C` (stereo partly specified), for which the Potency entry in test [6] was “inactive”. In test [7], the call was inactive.

Take `Cc1ccc(Cn2c(C)c3cnn(CC(=O)NCc4ccccc4)c(=O)c3c2C)cc1`: the Potency in [9] is 9.52 µM (active); in [10], 12 µM (active).

For the compound `CS(=O)(=O)Nc1cccc(-c2nc(N3CCNCC3)c3ccccc3n2)c1`, in test [6], the Potency result was “inactive”. The result in [7] was inactive.

Regarding `CCCCOc1ccc(CN2C(=O)C(=O)c3cc(Br)cc(C)c32)cc1OC`, the Potency is 10 µM (active) in test [11] and 8.91 µM (active) in [12]. Besides, the Potency result in test [13] is “inactive”.

As to `CCCN1C[C@H](CSC)C[C@H]2c3cccc4[nH]cc(c34)C[C@@H]21`, the Potency entry in [8] and in [15] was “inactive” throughout. For the same compound, the Potency in test [14] is 0.0316 µM (active).

For the compound `CC1(C)Oc2ccc(C#N)cc2[C@H](N2CCCC2=O)[C@H]1O`, the Potency entry in [8] and in [15] was “inactive” in each case. Besides, the result in test [16] was inactive.

`C[N+]1(C)CCC[C@@H](OC(=O)C(O)(c2ccccc2)c2ccccc2)C1`: the Potency entry in [15] is “inactive”.

In the case of `C[C@@H](C(=O)O)c1cccc(C(=O)c2ccccc2)c1`, the Potency entry in test [2] is “inactive”.

As for `CS(=O)(=O)N1CCC[C@@]2(CCN(c3ccncc3)C2)C1`, the Potency in [1] is 7.94 µM (active).

Take `COc1c(O)cc2c(c1O)[C@@H]1O[C@@H](CO)[C@@H](O)[C@@H](O)[C@@H]1OC2=O`: the activation in test [17] was 14.6%.

In the case of `COc1ccccc1-c1cc(C(F)(F)F)nc(S(=O)(=O)CCCC(=O)Nc2ccc(F)cc2F)n1`, the Potency is 4.47 µM (active) in [11], 8.91 µM (active) in test [12] and 18.4 µM (active) in test [13].

For `N=c1ccn2c(n1)OC1C(O)C(CO)OC12` (stereo unspecified), the Potency entry in test [1] and in test [6] was “inactive” in each case. For the same compound, the compound was called inactive in test [7].

Consider `C=C1C2CC[C@@]3(C)C(c4ccoc4)OC(=O)C[C@@]13OC1CC(O)C(C)(C)C(CC(=O)OC)[C@@]12C` (stereo partly specified), for which, in test [1], the Potency is 12.6 µM (active) and 7.94 µM (active). The Potency result in test [6] is “inactive”. Also, the result in [7] was inactive.

Regarding `CC1(C)O[C@@H]2C[C@H]3[C@H]4C[C@H](F)C5=CC(=O)C=C[C@@]5(C)[C@@H]4[C@H](O)C[C@]3(C)[C@]2(C(=O)CO)O1`, the Potency result in [15] is “inactive”. The outcome in test [18] was inactive.

As to `CN[C@@H](CC(C)C)C(=O)N[C@@H]1C(=O)N[C@H](CC(N)=O)C(=O)N[C@@H]2C(=O)N[C@H]3C(=O)N[C@H](C(=O)N[C@H](C(=O)O)c4cc(O)cc(O)c4-c4cc3ccc4O)[C@H](O)c3ccc(c(Cl)c3)Oc3cc2cc(c3O[C@H]2O[C@@H](CO)[C@@H](O)[C@@H](O)[C@@H]2O[C@@H]2C[C@](C)(N)[C@H](O)[C@H](C)O2)Oc2ccc(cc2Cl)[C@@H]1O`, the Potency entry in test [5] is “inactive”.
